Molecules are shown by their SMILES. The source made the active and inactive calls. How the source made its calls: active means hit-call score of the fitted dose curve at least 0.9, where 1 is the maximum; inactive means score below 0.9.

Read-out in the experiment: Apolipoprotein A-V (APOA5) gene, APOA5 (gene 116519)
Kind of experiment: LTEA_HepaRG_APOA5: Life Technologies and Expression Analysis (LTEA) Assay for Apolipoprotein A-V (APOA5) gene using HepaRG (AID 2283474). Particulars: mRNA level, 48 h; actives raise or lower the signal. On the procedure: LTEA_HepaRG is a cell based, multiplexed-readout assay that uses HepaRG, a human liver cell line, with measurements taken at 48 hours after chemical dosing on a 96-well plate.LTEA_HepaRG_APOA5 is one of 102 assay component(s) measured in the LTEA HepaRG cell culture assay. It is a marker of Steatosis.Data from the assay component LTEA_HepaRG_APOA5 was analyzed into 1 endpoint. This assay endpoint, LTEA_HepaRG_APOA5, was analyzed with bidirectional fitting relative to DMSO as the negative control and baseline of activity. Using a type of inducible reporter, measures of mRNA induction for gain or loss-of-signal activity can be used to understand regulation of transcription factor activity. To generalize the intended target to other relatable targets, this assay endpoint is annotated to the apolipoprotein intended target family, where the subfamily is Steatosis.
A total of 1060 chemcials from the ToxCast library were tested in eight-point concentration-response experiments. Cell culture and cytotoxicity assays were conducted at Thermo Fisher Scientific's Custom Services facility (Madison, WI). A single lot of human HepaRG cells (Thermo Fisher Scientific, Frederick, MD) was used for the cell culture experiments. 96-well format collagen type I coated plates of human HepaRG cells were prepared using established methods. Briefly, cryopreserved HepaRG cells were thawed, plated at a density of approximately 100,000 cells/well in HepaRG Thaw, Plate, and General Purpose media (HPRG770, Thermo Fisher Scientific), and incubated for 48 hours. 0.5% DMSO was selected as vehicle control to balance the requisite need of DMSO in HepaRG cultures to maintain differentiation (for example, baseline metabolism, proportions of hepatocytes vs. cholangiocytes), while enabling further hepatic receptor pathway activation (for example, PXR and CAR) in response to chemical exposure. 48 hours after plating, the culture medium was replaced with HepaRG Serum-Free Incudtion Media. Cells were exposed to each test chemical in duplicate and maintained in CO2 incubators for another 48 hours. Chemical plates were thawed to room temperature and 200x concentrations of treatment groups were prepared. 8-point conentration-reponse curves were made with the highest exposure at 100 uM, followed by half-log dilutions, all in 0.5% DMSO. Each test plate contained variouse controls, induction positive controls (1mM phenobarbital), cytotoxicity positive controls ([…] aflatoxin B1), vehicle controls (0.5% DMSO), and total lysis controls (0.5% DMSO). Cell morphology images were taken using an Essen IncuCyte FLR automated microscope, with six 96-well plates imaged in about 24 minutes. Images were captured and exported and JPEG files. Spent culture media was transfered to black-well plates for the LDH assay, and remaining media was sorted at -80 C for later use. Cells were treated with RLT buffer and frozen until shipped for gene expression analysis. Total RNA was isolated from the cell suspension in 75 uL of Buffer RLT (Qiagen, Germantown, MD 20874) by Quintiles/Expression Analysis (Durham, NC) using a custom isolation procedure. Total RNA from each plate well was transferred to a preamplification plate. Fluidigm's 96.96 Dynamic ArrayTM (Fluidigm, Amsterdam, the Netherlands) technology was used for gene expression analyses by quantitative reverse transcription polymerase chain reaction (qRT-PCR, performed by Quintiles/Expression Analysis, Durham, NC)89. Standard TaqManTM Assays (Applied Biosystems/ThermoFisher Scientific, Foster City, CA) were used to assess the expression of 93 genes selected based on their selectivity and sensitivity to important hepatic receptors known to be modulated by environmental chemicals; importance in human hepatocyte functionality; and hepatotoxicity. […]
For `O=C(O)C(Cl)(Cl)Cl`, the compound was called inactive.

Consider `O=[N+]([O-])c1ccc(O)c([N+](=O)[O-])c1`, for which the AC50 was 25.3 µM (active). In the case of `O=C(O)C(F)(F)C(F)(F)C(F)(F)C(F)(F)C(F)(F)C(F)(F)F`, the call was inactive.

As to `Oc1cccc2cccnc12`, the call was inactive. Still for that read-out and setting: with `CCOP(=S)(OCC)SCSP(=S)(OCC)OCC` the entry was “inactive”. For the compound `CCOP(=S)(OCC)Oc1nc(Cl)c(Cl)cc1Cl`, the compound was called inactive. On to `CC(C)(c1ccccc1)c1ccc(O)c(C(C)(C)c2ccccc2)c1`, for which the concentration at half-maximal activity (AC50) is 50 µM (active). The same measure, in the same setting: with `C=C(C)C(=O)[O][Sn]([CH2]CCC)([CH2]CCC)[CH2]CCC` the figure was 2.92 µM (active); with `CCN1CCC2(CC1)COc1cc3c(cc12)N(C(=O)c1ccc(-c2ccc(-c4nnc(C)o4)cc2C)cc1)CC3`, 24.6 µM (active).

On to `CCCCCCCCc1ccc(O)cc1`, for which the call was inactive.

As to `ClC1(Cl)C2(Cl)C3(Cl)C4(Cl)C(Cl)(Cl)C5(Cl)C3(Cl)C1(Cl)C5(Cl)C24Cl` (stereo unspecified), the compound was classed as inactive. On to `O=C(Nc1ccc2[nH]ccc2c1)c1cc2cc(F)ccc2n1Cc1cccc(F)c1`, for which the AC50 is 56.2 µM (active). On the same count and under the same terms, under `ClCC(Cl)CCl` stands 77.6 µM (active). In the case of `O=C(O)C(F)(F)C(F)(F)C(F)(F)C(F)(F)C(F)(F)C(F)(F)C(F)(F)C(F)(F)C(F)(F)C(F)(F)F`, the result was inactive.

As to `Cn1sc(Cl)cc1=O`, the compound was called inactive. Take `CC(C)(C)CC(C)(C)c1ccc(O)cc1`: the half-maximal activity concentration (AC50) was 50 µM (active).

For `COc1cc(-c2ccc(N)c(OC)c2)ccc1N`, the compound was classed as inactive. The same measure, in the same setting: under `CCC(C)(C)c1ccc(O)c(C(C)(C)CC)c1` stands “inactive”. As for `C[C@@H]1C[C@@H]([C@H](O)CC2CC(=O)NC(=O)C2)C(=O)[C@@H](C)C1`, the AC50 is 26 µM (active). On to `O=C1C2(Cl)C3(Cl)C4(Cl)C(Cl)(Cl)C5(Cl)C3(Cl)C1(Cl)C5(Cl)C24Cl` (stereo unspecified), for which the call was inactive.

Consider `CC12CC1(C)C(=O)N(c1cc(Cl)cc(Cl)c1)C2=O` (stereo unspecified), for which the compound was classed as inactive. On the same count and under the same terms, with `CCC(=O)C(CC(C)N(C)C)(c1ccccc1)c1ccccc1` (stereo unspecified) the entry was “inactive”. Same read-out and setting: under `C[C@]12CCC(=O)C[C@@H]1CC[C@@H]1[C@@H]2CC[C@]2(C)[C@@H](O)CC[C@@H]12` stands “inactive”. Still for that read-out and setting: with `O=c1[nH]c(=O)[nH]c(=O)[nH]1` the entry was “inactive”; with `CC(C)(OO)c1ccccc1`, “inactive”. `C=CC(=O)OCCCCCC(C)C`: the concentration at half-maximal activity (AC50) was 0.483 µM (active). As to `CC(C)(C)c1cc(O)ccc1O`, the compound was called inactive. As for `CC(=O)[O][Hg][c]1ccccc1`, the half-maximal activity concentration (AC50) was 4.21 µM (active).

In the case of `NC(=O)O`, the compound was classed as inactive. The same measure, in the same setting: under `CN(C)N=O` stands “inactive”; under `Cc1ccccc1N`, “inactive”.
